Measured values published in PubChem BioAssay (NCI).
About 83,000 compounds went through this panel and 20% of them were active in at least one assay; those are over-represented in the sample as a whole.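 Negative percent growth values reflect cell death: -40 means 40% of the cells present at the start died, and -100 means all died.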 The source made the active and inactive calls. How the source made its calls: active means growth percent below 10; inactive means the rest.

Columns and labels:
Assay in all cases: NCI-60 one-dose screen, 48 h (100 = growth as untreated, 0 = no growth, -100 = all killed)
Conditions in all cases: 10 µM
NCI-H23 lung = test system: NCI-H23 lung
NCI-H226 lung = test system: NCI-H226 lung
HOP-62 NSCLC = test system: HOP-62 NSCLC
NCI-H460 lung = test system: NCI-H460 lung
NCI-H522 lung = test system: NCI-H522 lung
A549/ATCC NSCLC = test system: A549/ATCC NSCLC
786-0 renal = test system: 786-0 renal
COLO 205 colon = test system: COLO 205 colon
HOP-92 NSCLC = test system: HOP-92 NSCLC

Measured: growth

Nc1ncc(-c2cnn(C3CCNCC3)c2)cc1-c1nc2ccccc2o1
active: NCI-H460 lung -0.928% | A549/ATCC NSCLC 7.74% | COLO 205 colon -73.7%
inactive: NCI-H23 lung 20.2% | NCI-H226 lung 15.8% | HOP-62 NSCLC 24.3% | NCI-H522 lung 19.7% | 786-0 renal 19.5%

O=C(CSc1nnc(-c2cccnc2SCc2ccccc2)o1)Nc1nc(Cl)cc(Cl)n1
inactive: NCI-H23 lung 102% | NCI-H226 lung 83.7% | HOP-62 NSCLC 90.6% | NCI-H460 lung 105% | NCI-H522 lung 83.1% | A549/ATCC NSCLC 104%

c1ccc(CSc2ncccc2-c2nnc(SCCN3CCOCC3)o2)cc1
inactive: NCI-H23 lung 104% | NCI-H226 lung 114% | HOP-62 NSCLC 116% | NCI-H460 lung 122% | NCI-H522 lung 105% | A549/ATCC NSCLC 112%

Cc1ccc(C(C)C)c(O)c1NC(=O)OC(C)C
inactive: NCI-H23 lung 96.2% | NCI-H226 lung 99.4% | HOP-62 NSCLC 91.6% | NCI-H460 lung 102% | NCI-H522 lung 84.8% | A549/ATCC NSCLC 104% | 786-0 renal 92.3% | COLO 205 colon 99.6%

COc1cc(/C=C2\CCCC3C2=Nc2ccccc2NC3c2cc(OC)c(OC)c(OC)c2)cc(OC)c1OC (stereo not drawn)
active: NCI-H23 lung 8.47% | NCI-H226 lung -38.4% | HOP-62 NSCLC -3.43% | NCI-H460 lung -12.2% | NCI-H522 lung -6.47% | A549/ATCC NSCLC 5.87% | 786-0 renal 1.85% | COLO 205 colon 0.19%

Cc1cc(Br)nnc1Br
inactive: NCI-H23 lung 106% | NCI-H226 lung 87.2% | HOP-62 NSCLC 91.8% | NCI-H460 lung 117% | NCI-H522 lung 110% | A549/ATCC NSCLC 109% | 786-0 renal 104% | COLO 205 colon 100%

COc1cc2cc(Oc3ccc(NC(=O)c4cccc(C(F)(F)F)c4)cc3)c(C)nc2cc1OC
inactive: NCI-H23 lung 27.1% | NCI-H226 lung 48.1% | HOP-62 NSCLC 87.1% | NCI-H460 lung 28.3% | NCI-H522 lung 28.9% | A549/ATCC NSCLC 24.1% | 786-0 renal 45.4% | COLO 205 colon 27.2%

O=C1c2ccccc2C(=O)c2c1ccc(C(Br)Br)c2[N+](=O)[O-]
inactive: HOP-62 NSCLC 78.4% | NCI-H460 lung 75.2% | NCI-H522 lung 64.1% | A549/ATCC NSCLC 94.6% | 786-0 renal 21.1%
active: NCI-H23 lung 4.98% | NCI-H226 lung -1.88%

NC1=NC(c2ccccc2)C2=C(N1)/C(=C/c1ccccc1)CCC2 (stereo not drawn)
inactive: NCI-H23 lung 78.1% | NCI-H226 lung 109% | HOP-62 NSCLC 114% | NCI-H460 lung 98.9% | NCI-H522 lung 48.4% | A549/ATCC NSCLC 87% | 786-0 renal 101% | COLO 205 colon 112%

CC1C(=NC(=O)c2cnccn2)C(C)C(c2ccc(Cl)cc2)NC1c1ccncc1 (stereo not drawn)
inactive: NCI-H23 lung 94% | NCI-H226 lung 101% | HOP-62 NSCLC 97.7% | NCI-H460 lung 108% | NCI-H522 lung 70.9% | A549/ATCC NSCLC 92.9% | 786-0 renal 90.8%

O=C(CCC(C(=O)c1ccccc1)c1ccccc1)c1ccccc1 (stereo not drawn)
inactive: NCI-H23 lung 78.6% | NCI-H226 lung 83.1% | HOP-62 NSCLC 76.8% | NCI-H460 lung 76.2% | A549/ATCC NSCLC 61.9% | 786-0 renal 82.7%
active: NCI-H522 lung 3.51%

CCN(CC)c1ccc(/C=C2\SC(=O)C(Nc3nnc(-c4cccnc4SCc4ccccc4)o3)C2=O)cc1 (stereo not drawn)
inactive: NCI-H23 lung 21.7% | NCI-H226 lung 20.1% | HOP-62 NSCLC 30.5% | A549/ATCC NSCLC 12.2%
active: NCI-H460 lung 3.5% | NCI-H522 lung -17.6%

COc1ccc(C2CC(c3cc(OC)c(OC)c(OC)c3)=NN2)cc1 (stereo not drawn)
inactive: NCI-H23 lung 86.6% | NCI-H226 lung 93.2% | HOP-62 NSCLC 98.1% | NCI-H460 lung 51.5% | NCI-H522 lung 53.3% | A549/ATCC NSCLC 51.7% | 786-0 renal 92.1%

O=C(CCn1cnc2c(cc(-c3ccccc3)n2-c2ccccc2)c1=O)Nc1ccc(F)cc1
inactive: NCI-H23 lung 76.1% | NCI-H226 lung 106% | HOP-62 NSCLC 13% | NCI-H460 lung 80.4% | NCI-H522 lung 55% | A549/ATCC NSCLC 70.9% | 786-0 renal 62.7% | COLO 205 colon 103%

COc1ccc(C(=O)c2cc3c(OC)c(OC)c(OC)cc3[nH]2)cc1
inactive: NCI-H23 lung 32.3% | NCI-H226 lung 86.5% | HOP-62 NSCLC 77.8% | NCI-H460 lung 16.8% | NCI-H522 lung 25.4% | A549/ATCC NSCLC 36.6% | 786-0 renal 73.2% | COLO 205 colon 37.4%

COc1ccc2c(c1)C(=O)/C(=C/c1ccc([N+](=O)[O-])o1)O2
active: NCI-H23 lung -59% | NCI-H226 lung -13.7% | HOP-62 NSCLC -45.3% | NCI-H460 lung -46.8% | NCI-H522 lung -85% | A549/ATCC NSCLC -5.34% | 786-0 renal -71% | COLO 205 colon -81.6%

O=C(CNc1nnc(-c2cccnc2SCc2ccccc2)s1)Nc1nc(Cl)cc(Cl)n1
inactive: NCI-H23 lung 112% | NCI-H226 lung 107% | HOP-62 NSCLC 95.4% | NCI-H460 lung 123% | NCI-H522 lung 102% | A549/ATCC NSCLC 120%

CSc1nc2c(c(=O)n1C)CN(Cc1ccccc1)C(=O)CN2
inactive: NCI-H23 lung 93.5% | NCI-H226 lung 96% | HOP-62 NSCLC 82.7% | NCI-H460 lung 106% | NCI-H522 lung 79.6% | A549/ATCC NSCLC 91% | 786-0 renal 91.9% | COLO 205 colon 113%

CC(C)(O)CCl
inactive: NCI-H23 lung 109% | NCI-H226 lung 96.7% | HOP-62 NSCLC 107% | NCI-H460 lung 102% | HOP-92 NSCLC 114% | A549/ATCC NSCLC 98.4% | 786-0 renal 114% | COLO 205 colon 126%

CC1=NN(C(=O)c2nn(-c3ccc(Cl)cc3)cc2O)C(=O)C1
inactive: NCI-H23 lung 52.5% | NCI-H226 lung 40.3% | HOP-62 NSCLC 44.1% | NCI-H460 lung 24% | NCI-H522 lung 42.3% | A549/ATCC NSCLC 45.6% | 786-0 renal 56.5% | COLO 205 colon 53%

O=C1c2c(c(=O)[nH]c3ccccc23)CCN1Cc1ccccc1
inactive: NCI-H23 lung 102% | NCI-H226 lung 97.1% | HOP-62 NSCLC 92.7% | NCI-H460 lung 108% | NCI-H522 lung 90.6% | A549/ATCC NSCLC 103% | 786-0 renal 99.8%

Nc1ccc(CC[C@H]2CCC/C=C/[C@@H]3C[C@H](O)C[C@H]3[C@H](O)/C=C/C(=O)O2)cc1
active: NCI-H23 lung -22.7% | NCI-H226 lung 5.2% | NCI-H522 lung -46.6%
inactive: HOP-62 NSCLC 14.2% | NCI-H460 lung 10.5% | A549/ATCC NSCLC 11.9%

S=C1N(c2ccccc2)CN(C2CCCCC2)CN1c1ccccc1
inactive: NCI-H23 lung 100% | NCI-H226 lung 98.7% | HOP-62 NSCLC 99.9% | NCI-H460 lung 105% | A549/ATCC NSCLC 45.5% | 786-0 renal 100%
active: NCI-H522 lung -29.7%

CCOC(=O)c1cc(C(=O)c2ccc(OC)c(OC)c2)n2c1ccc1ccc3cccnc3c12
inactive: NCI-H23 lung 39.2% | NCI-H226 lung 64.4% | HOP-62 NSCLC 29.8% | NCI-H460 lung 11% | A549/ATCC NSCLC 36.8% | 786-0 renal 33.3%
active: NCI-H522 lung 0.908% | COLO 205 colon -2.29%

CCCCN1C(=O)CC(SC2CC(=O)N(CCCC)C2=O)C1=O (stereo not drawn)
inactive: NCI-H23 lung 97.9% | NCI-H226 lung 104% | HOP-62 NSCLC 106% | NCI-H460 lung 108% | HOP-92 NSCLC 97.8% | A549/ATCC NSCLC 119% | 786-0 renal 112% | COLO 205 colon 102%

COc1ccc2c(c1)C(=O)/C(=C/c1ncc([N+](=O)[O-])n1C)O2
active: NCI-H23 lung -5.43% | NCI-H226 lung -24.6% | HOP-62 NSCLC -27% | NCI-H460 lung -42.6% | NCI-H522 lung -51.5% | A549/ATCC NSCLC -27.8% | 786-0 renal -26.3% | COLO 205 colon -47.5%

Brc1ccc2c(c1)-c1ccccc1C1=NCCN12
active: NCI-H23 lung -8.64% | NCI-H226 lung -14.2% | HOP-62 NSCLC -24.3% | NCI-H460 lung -47.4% | NCI-H522 lung -61.9% | A549/ATCC NSCLC -18.8% | 786-0 renal -32.7% | COLO 205 colon -54%

CC(=O)N[C@H](C(=O)N[C@@H](CCCNC(=N)N)C(=O)N[C@@H](CCCCN)C(=O)N[C@@H](CCCNC(=N)N)C(=O)N[C@]1(C)CCC/C=C\CCC[C@@](C)(C(=O)N[C@@H](CC(C)C)C(=O)N[C@@H](CC(C)C)C(=O)N[C@@H](CCC(N)=O)C(=O)N[C@@H](CCC(=O)O)C(=O)N[C@@H](CCCNC(=N)N)C(=O)N[C@@H](CCC(=O)O)C(=O)N[C@@H](CC(C)C)C(=O)N[C@H](C(=O)N[C@@H](CCC(=O)O)C(N)=O)C(C)C)NC(=O)[C@H](CCCNC(=N)N)NC(=O)[C@H](CC(C)C)NC1=O)C(C)C
inactive: NCI-H23 lung 106% | NCI-H226 lung 102% | HOP-62 NSCLC 109% | NCI-H460 lung 105% | NCI-H522 lung 96.8% | A549/ATCC NSCLC 94.7% | 786-0 renal 98.1% | COLO 205 colon 102%

C#CC(C)(O)[C@@H]1C[C@H](CC(=O)O)C1(C)C (stereo partly drawn)
inactive: NCI-H23 lung 98% | NCI-H226 lung 111% | HOP-62 NSCLC 112% | NCI-H460 lung 116% | HOP-92 NSCLC 114% | A549/ATCC NSCLC 113% | 786-0 renal 110% | COLO 205 colon 122%

O=C(/C=C/c1cccc(B(O)O)c1)c1cccc(B(O)O)c1
active: NCI-H23 lung -0.41% | NCI-H226 lung -59.2% | HOP-62 NSCLC -34.7% | NCI-H522 lung -9.1% | 786-0 renal -88.6% | COLO 205 colon -90.8%
inactive: NCI-H460 lung 23.3% | A549/ATCC NSCLC 34.2%

CC(=O)Nc1ccc(S(=O)(=O)N/N=C(\C)c2ccc(C)cc2C)cc1
inactive: NCI-H23 lung 105% | NCI-H226 lung 107% | HOP-62 NSCLC 100% | NCI-H460 lung 106% | NCI-H522 lung 91.1% | A549/ATCC NSCLC 99.9% | 786-0 renal 105% | COLO 205 colon 103%

CSc1nc(S(C)(=O)=O)nc2[nH]c(=O)[nH]c12
inactive: NCI-H23 lung 98.8% | NCI-H226 lung 101% | HOP-62 NSCLC 98.2% | NCI-H460 lung 116% | HOP-92 NSCLC 97.5% | A549/ATCC NSCLC 106% | 786-0 renal 107% | COLO 205 colon 106%

COc1cc(N)c2ncccc2c1SC
inactive: NCI-H23 lung 93.6% | NCI-H226 lung 106% | HOP-62 NSCLC 107% | NCI-H460 lung 105% | HOP-92 NSCLC 94.6% | A549/ATCC NSCLC 99.5% | 786-0 renal 116% | COLO 205 colon 100%
